Experimental data from ChEMBL document CHEMBL3433997, “St. Jude Leishmania screening dataset” (2016).

Molecular target: Solute carrier family 2, facilitated glucose transporter member 1 (Homo sapiens) (UniProt P11166)
Test: ST_JUDE_LEISH: Cytotoxicity at 2uM final concentration against transgenic Leishmania Mexicana promastigotes LmGLUT1 that are glucose transport deficient and complemented with the human glucose transporter GLUT1. Activity is measured by DNA content using SYBR green in vitro
Assay type: functional

Solute carrier family 2, facilitated glucose transporter member 1 (Homo sapiens), sequence (P11166 whole entry): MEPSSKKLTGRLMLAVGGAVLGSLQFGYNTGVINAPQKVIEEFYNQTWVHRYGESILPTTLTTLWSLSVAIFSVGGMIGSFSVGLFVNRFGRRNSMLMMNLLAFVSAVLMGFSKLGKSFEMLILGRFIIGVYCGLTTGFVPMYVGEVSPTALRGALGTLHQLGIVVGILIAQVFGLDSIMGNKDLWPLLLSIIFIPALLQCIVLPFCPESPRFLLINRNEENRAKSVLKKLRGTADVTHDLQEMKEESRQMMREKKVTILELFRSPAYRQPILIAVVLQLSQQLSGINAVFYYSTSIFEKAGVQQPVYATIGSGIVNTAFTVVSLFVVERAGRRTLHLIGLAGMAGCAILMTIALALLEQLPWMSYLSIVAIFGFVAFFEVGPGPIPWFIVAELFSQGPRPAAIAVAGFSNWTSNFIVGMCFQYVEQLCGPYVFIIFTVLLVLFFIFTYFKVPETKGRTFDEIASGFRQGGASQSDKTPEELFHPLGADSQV

Compared with `CC(C)N1CCC(N(Cc2ccc(-c3ccc(C(F)(F)F)cc3)cc2)C(=O)Cn2c(SCc3cccc(F)c3F)cc(=O)c3c2CCC3)CC1`, `CC(=O)COc1c(C2CCN(CCCCNC(=O)c3ccc(-c4ccc(C(F)(F)F)cc4)cc3)CC2)ccc2c1CCCC2` is lower in inhibition: 4.88% for the first, 0.29% for the second.

First: CCCOc1ccc(C(=O)Nc2nonc2-c2ccc(OC)c(OC)c2)cc1
Second: CC(C)Oc1ccc(C=CC(=O)Nc2noc3ccccc23)cc1
The inhibition of the first is higher: 8.69% for the first, 2.56% for the second.

Going from `O=C(Nc1cccc(-c2cccc(-c3nc4cc(C(F)(F)F)ccc4[nH]3)c2)c1)c1c[nH]cn1` to `O=C(Cc1c[nH]cn1)Nc1cccc(-c2ccc(-c3nc4cc(C(F)(F)F)ccc4[nH]3)cc2)c1`, the inhibition rises from 1.86% to 3.54%.

Compared with `C[C@H](NC(=O)c1c(CN2CCC(N3CCCCC3)CC2)c(-c2ccccc2)nc2cc(O)ccc12)C1CCCCC1`, `O=C(Nc1cccc(CN2CCN(Cc3ccc(O)cc3)CC2)c1)c1cc2ccccc2s1` is higher in inhibition: 4.25% for the first, 8.18% for the second.

First: CC(C)C[C@H]1c2[nH]c3ccc(Cl)cc3c2CCN1C(=O)CCc1ccccc1
Second: Cc1cc(OCC2CCN(c3ncc(C(=O)Nc4ccccc4)cc3Cl)CC2)ccc1F
The inhibition of the first is higher: 3.74% for the first, 1.05% for the second.

Compared with `O=C(NC1CCC(CCN2Cc3cccc(F)c3C2)CC1)c1cccc(-c2cccnc2)c1` (stereo not given), `O=C(Nc1ccc(-c2ccccc2)c(OCCN2CCNCC2)c1)c1ccc(-c2ccc(Cl)cc2)cc1` is higher in inhibition: 0.7% for the first, 3.89% for the second.

Compared with `O=c1cc(NCCCNCc2ccc3c(c2)OC(F)(F)O3)[nH]c2ccccc12`, `CCCCOc1cc(CNCCCCCCNCc2cc(OCCCC)cc3ccccc23)c2ccccc2c1` is higher in inhibition: -0.44% for the first, 4.98% for the second.

Going from `O=C(NCCN1CCN(S(=O)(=O)c2ccc(OC3CCNCC3)c(Br)c2)CC1)c1ccc(Cl)c(Cl)c1` to `O=C(NCc1ccc(Cl)c(Cl)c1)c1ccc(C2CCCN(Cc3ccc4[nH]cnc4c3)C2)cc1` (stereo not given), the inhibition rises from 3.33% to 5%.

Going from `COc1ccc(-c2cc(C(=O)Nc3ccc4[nH]c(-c5ccccc5)nc4c3)[nH]n2)cc1` to `Cc1nnsc1C(=O)Nc1cccc(-c2csc(-c3nc4ccccc4[nH]3)c2)c1`, the inhibition falls from 13.1% to 2.53%.

Going from `O=C(Nc1ccc2c(ccn2C2CCCN(Cc3cc(F)cc(F)c3F)CC2)c1)c1ccco1` (stereo not given) to `Clc1ccccc1CN1CCC(NCc2cccc(-n3ccnc3)c2)CC1`, the inhibition rises from 1.97% to 2.64%.

First: COC(=O)c1ccc(N2CCN(CCCCNC(=O)c3ccc(NC(=O)c4ccc(Cl)cc4)cc3)CC2)c(OC)c1
Second: CC(C)CCN1CCCN(Cc2cccc(C(=O)Nc3ccc(C(C)(C)C)cc3)c2)CC1
The inhibition of the first is lower: 0.45% for the first, 3.18% for the second.

First: Cc1cc(N[C@@H](Cc2ccccc2)C(=O)NCc2cccs2)nc(NCCc2cccnc2)n1
Second: CCNc1cc(C)nc(Nc2ccc(NC(=O)c3ccccc3Cl)cc2)n1
The inhibition of the first is lower: 1.39% for the first, 6.51% for the second.

Compared with `CS(=O)(=O)c1ccc(Nc2ncc(-c3ccc(S(C)(=O)=O)cc3)c(OCC(F)(F)F)n2)cc1`, `CNC(=O)c1cnc(Nc2ccc(N3CCOCC3)cc2)nc1Nc1cccc(OC)c1` is lower in inhibition: 4.36% for the first, -0.53% for the second.

Compared with `CC1CCC(C(C)C)C(OC(=O)CSc2nnc3c(n2)[nH]c2ccccc23)C1` (stereo not given), `CC(C)CCN1CCC(Oc2cccc(NC(=O)c3ccc(C(F)(F)F)cc3)c2)CC1` is higher in inhibition: -1.05% for the first, 1.54% for the second.

Compared with `Cc1cccc2nc(-c3ccc(-c4ccc(NC(=O)Nc5ccc(F)c(F)c5F)cc4)cc3)[nH]c12`, `Cc1cnc(C(=O)Nc2cccc(-c3ccc(-c4nc5cc(C(F)(F)F)ccc5[nH]4)s3)c2)cn1` is lower in inhibition: 8.48% for the first, 8.07% for the second.

Going from `CN(C)CCNc1ncnc2c1[nH]c1ccc(Cl)cc12` to `CN(C)CCC=C1c2ccccc2Sc2c(O)cc(Cl)cc21`, the inhibition falls from 3.7% to -0.51%.

Going from `O=C(Nc1ccc(C(F)(F)F)cc1)Nc1ccccc1N1CCNCC1` to `O=C(Nc1cccc(F)c1)N1CCC(NS(=O)(=O)c2ccc(Br)cc2)CC1`, the inhibition rises from 2.1% to 4.47%.

First: O=C(c1ccc([N+](=O)[O-])o1)N1CCN(c2nc3c(Cl)cccc3s2)CC1
Second: CC(C)c1ccc(OCC(O)CN(CCN2CCOCC2)C(=O)Nc2ccc(Br)cc2)cc1 (stereo not given)
The inhibition of the first is higher: 39.8% for the first, 7.44% for the second.

Going from `O=C(Nc1ccc(NC2=NCCN2)cc1)c1ccc(C(=O)Nc2ccc(NC3=NCCN3)cc2)cc1` to `Cc1ccc(O)cc1Nc1ccnc2cc(-c3ccccn3)ccc12`, the inhibition falls from 17.6% to 5.99%.

Compared with `CC(=O)N[C@@H]1c2cc(C(C)=O)ccc2OC(C)(C)[C@@H]1O`, `Cc1nccn1Cc1cc(C(C)(C)C)c(O)c(C(C)(C)C)c1` is higher in inhibition: -0.93% for the first, 3.44% for the second.

Molecular target: Hexose transporter 1 (Plasmodium falciparum) (UniProt O97467)
Test: ST_JUDE_LEISH: Cytotoxicity at 2uM final concentration against transgenic Leishmania Mexicana promastigotes LmPfHT that are glucose transport deficient and complemented with the Plasmodium falciparum hexose transporter. Activity is measured by DNA content using SYBR green in vitro
Assay type: functional

Compared with `CC(C)N1CCC(N(Cc2ccc(-c3ccc(C(F)(F)F)cc3)cc2)C(=O)Cn2c(SCc3cccc(F)c3F)cc(=O)c3c2CCC3)CC1`, `CC(=O)COc1c(C2CCN(CCCCNC(=O)c3ccc(-c4ccc(C(F)(F)F)cc4)cc3)CC2)ccc2c1CCCC2` is higher in inhibition: -0.24% for the first, 5.93% for the second.

Compared with `CCCOc1ccc(C(=O)Nc2nonc2-c2ccc(OC)c(OC)c2)cc1`, `CC(C)Oc1ccc(C=CC(=O)Nc2noc3ccccc23)cc1` is lower in inhibition: 7.86% for the first, 3.16% for the second.

First: O=C(Nc1cccc(-c2cccc(-c3nc4cc(C(F)(F)F)ccc4[nH]3)c2)c1)c1c[nH]cn1
Second: O=C(Cc1c[nH]cn1)Nc1cccc(-c2ccc(-c3nc4cc(C(F)(F)F)ccc4[nH]3)cc2)c1
The inhibition of the first is higher: 3.96% for the first, 3.75% for the second.

Compared with `C[C@H](NC(=O)c1c(CN2CCC(N3CCCCC3)CC2)c(-c2ccccc2)nc2cc(O)ccc12)C1CCCCC1`, `O=C(Nc1cccc(CN2CCN(Cc3ccc(O)cc3)CC2)c1)c1cc2ccccc2s1` is higher in inhibition: 4.06% for the first, 7.34% for the second.

Going from `CC(C)C[C@H]1c2[nH]c3ccc(Cl)cc3c2CCN1C(=O)CCc1ccccc1` to `Cc1cc(OCC2CCN(c3ncc(C(=O)Nc4ccccc4)cc3Cl)CC2)ccc1F`, the inhibition falls from 2.53% to -2.28%.

Going from `O=C(NC1CCC(CCN2Cc3cccc(F)c3C2)CC1)c1cccc(-c2cccnc2)c1` (stereo not given) to `O=C(Nc1ccc(-c2ccccc2)c(OCCN2CCNCC2)c1)c1ccc(-c2ccc(Cl)cc2)cc1`, the inhibition rises from 1.22% to 5.96%.

Going from `O=c1cc(NCCCNCc2ccc3c(c2)OC(F)(F)O3)[nH]c2ccccc12` to `CCCCOc1cc(CNCCCCCCNCc2cc(OCCCC)cc3ccccc23)c2ccccc2c1`, the inhibition rises from 0.16% to 0.76%.

First: O=C(NCCN1CCN(S(=O)(=O)c2ccc(OC3CCNCC3)c(Br)c2)CC1)c1ccc(Cl)c(Cl)c1
Second: O=C(NCc1ccc(Cl)c(Cl)c1)c1ccc(C2CCCN(Cc3ccc4[nH]cnc4c3)C2)cc1 (stereo not given)
The inhibition of the first is lower: 3.46% for the first, 9.77% for the second.

Compared with `COc1ccc(-c2cc(C(=O)Nc3ccc4[nH]c(-c5ccccc5)nc4c3)[nH]n2)cc1`, `Cc1nnsc1C(=O)Nc1cccc(-c2csc(-c3nc4ccccc4[nH]3)c2)c1` is lower in inhibition: 12% for the first, 3.19% for the second.

Compared with `O=C(Nc1ccc2c(ccn2C2CCCN(Cc3cc(F)cc(F)c3F)CC2)c1)c1ccco1` (stereo not given), `Clc1ccccc1CN1CCC(NCc2cccc(-n3ccnc3)c2)CC1` is higher in inhibition: -3.49% for the first, -1.07% for the second.

First: COC(=O)c1ccc(N2CCN(CCCCNC(=O)c3ccc(NC(=O)c4ccc(Cl)cc4)cc3)CC2)c(OC)c1
Second: CC(C)CCN1CCCN(Cc2cccc(C(=O)Nc3ccc(C(C)(C)C)cc3)c2)CC1
The inhibition of the first is higher: 1.46% for the first, 0.18% for the second.

Going from `Cc1cc(N[C@@H](Cc2ccccc2)C(=O)NCc2cccs2)nc(NCCc2cccnc2)n1` to `CCNc1cc(C)nc(Nc2ccc(NC(=O)c3ccccc3Cl)cc2)n1`, the inhibition rises from 1.61% to 8.33%.

First: CS(=O)(=O)c1ccc(Nc2ncc(-c3ccc(S(C)(=O)=O)cc3)c(OCC(F)(F)F)n2)cc1
Second: CNC(=O)c1cnc(Nc2ccc(N3CCOCC3)cc2)nc1Nc1cccc(OC)c1
The inhibition of the first is higher: 0.18% for the first, -1.08% for the second.

Going from `CC1CCC(C(C)C)C(OC(=O)CSc2nnc3c(n2)[nH]c2ccccc23)C1` (stereo not given) to `CC(C)CCN1CCC(Oc2cccc(NC(=O)c3ccc(C(F)(F)F)cc3)c2)CC1`, the inhibition rises from -0.14% to -0.13%.

Going from `Cc1cccc2nc(-c3ccc(-c4ccc(NC(=O)Nc5ccc(F)c(F)c5F)cc4)cc3)[nH]c12` to `Cc1cnc(C(=O)Nc2cccc(-c3ccc(-c4nc5cc(C(F)(F)F)ccc5[nH]4)s3)c2)cn1`, the inhibition falls from 8.02% to 5.21%.

First: CN(C)CCNc1ncnc2c1[nH]c1ccc(Cl)cc12
Second: CN(C)CCC=C1c2ccccc2Sc2c(O)cc(Cl)cc21
The inhibition of the first is lower: 3.91% for the first, 4.06% for the second.

Compared with `O=C(Nc1ccc(C(F)(F)F)cc1)Nc1ccccc1N1CCNCC1`, `O=C(Nc1cccc(F)c1)N1CCC(NS(=O)(=O)c2ccc(Br)cc2)CC1` is higher in inhibition: 1.1% for the first, 4% for the second.

First: O=C(c1ccc([N+](=O)[O-])o1)N1CCN(c2nc3c(Cl)cccc3s2)CC1
Second: CC(C)c1ccc(OCC(O)CN(CCN2CCOCC2)C(=O)Nc2ccc(Br)cc2)cc1 (stereo not given)
The inhibition of the first is higher: 37.4% for the first, 5.63% for the second.

Going from `O=C(Nc1ccc(NC2=NCCN2)cc1)c1ccc(C(=O)Nc2ccc(NC3=NCCN3)cc2)cc1` to `Cc1ccc(O)cc1Nc1ccnc2cc(-c3ccccn3)ccc12`, the inhibition falls from 18.1% to 4.26%.

Going from `CC(=O)N[C@@H]1c2cc(C(C)=O)ccc2OC(C)(C)[C@@H]1O` to `Cc1nccn1Cc1cc(C(C)(C)C)c(O)c(C(C)(C)C)c1`, the inhibition rises from -0.7% to 2.22%.
